According to the supplement of paper PMC7411054:
Structures can show the parent of a compound that is named as a salt.

Each compound was assayed on HepG2-TUBA1B-RELA (assay: phenotypically active (imaging signature differs from DMSO and reproducible) at any of 0.3-9 uM (binary (1 = active, 0 = inactive)); higher = active). Settings: treatment time: 24 h.
Method in brief: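 The reporter lines, fifteen in total and built by gene editing in A549, HepG2 and WPMY1 cells, used BFP for segmentation alongside GFP and RFP/FusionRed markers. Each was treated at 0.3, 1, 3 or 9 µM for 24 h in four wells and then imaged live, with live-cell features normalised to solvent control wells. Deviation meant ≥3 of 4 wells beyond the 95th percentile of control Euclidean distances; reproducibility meant a median replicate Pearson correlation above the 95th percentile of non-replicates. Only conditions meeting both were scored as phenotypically active.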

Phenotypically active, active:
O=c1[nH]cc(F)c(=O)[nH]1 [5-Fluorouracil] 1
CC[C@H](C)[C@H](NC(=O)OCc1ccccc1)C(=O)N[C@@H](CCC(=O)OC(C)(C)C)C(=O)N[C@@H](C)C(=O)N[C@H](C=O)CC(C)C 1
CCN1CCN(C(c2cccnc2)c2cc(Cl)c3cccnc3c2O)CC1 (centres undefined) 1
CCOc1cc(N2CCC(O)CC2)ccc1Nc1ncc2c(n1)N(C)c1ccccc1C(=O)N2C 1
Cc1c2oc3c(C)ccc(C(=O)NC4C(=O)NC(C(C)C)C(=O)N5CCCC5C(=O)N(C)CC(=O)N(C)C(C(C)C)C(=O)OC4C)c3nc-2c(C(=O)NC2C(=O)NC(C(C)C)C(=O)N3CCCC3C(=O)N(C)CC(=O)N(C)C(C(C)C)C(=O)OC2C)c(N)c1=O (centres undefined) [Actinomycin D] 1
N#Cc1c(NC(=O)c2cccc3ccccc23)sc2c1CCCC2 1
COc1ccc2c(Oc3ccc(NC(=O)c4c(C)n(CC(C)(C)O)n(-c5ccccc5)c4=O)nc3)ccnc2c1 1
CN1C/C(=C/c2ccc(B(O)O)cc2)C(=O)/C(=C/c2ccc(B(O)O)cc2)C1 1
Nc1ccn([C@@H]2O[C@H](CO)[C@@H](O)C2(F)F)c(=O)n1 [gemcitabine] 1
Cc1nc(NC(=O)N2CCC[C@H]2C(N)=O)sc1-c1ccnc(C(C)(C)C(F)(F)F)c1 [alpelisib] 1
CCN(CC)CCCC(C)Nc1ccnc2cc(Cl)ccc12 (centres undefined) [chloroquine] 1
O=c1cc(-c2cccc3c2Sc2ccccc2S3)oc(N2CCOCC2)c1 1
CC(C)CCN1c2nc(Nc3cc(F)c(O)c(F)c3)ncc2N(C)C(=O)C1C (centres undefined) 1
Nc1cc(C(F)(F)F)c(-c2cc(N3CCOCC3)nc(N3CCOCC3)n2)cn1 [buparlisib] 1
COc1cc([C@@H]2c3cc4c(cc3[C@@H](O[C@@H]3O[C@@H]5CO[C@@H](C)O[C@H]5[C@H](O)[C@H]3O)[C@H]3COC(=O)[C@H]23)OCO4)cc(OC)c1O [etoposide] 1

Phenotypically active, inactive:
OCc1ccccc1O[C@@H]1O[C@H](CO)[C@@H](O)[C@H](O)[C@H]1O [Salicin] 0
O=C(c1ccc(C(=O)N2CCC(N3CCCC3)CC2)c(Nc2ccccc2)c1)N1CCC(N2CCCC2)CC1 0
CN1CCN(C2=Nc3cc(Cl)ccc3Nc3ccccc32)CC1 [clozapine] 0
Cc1cc(C(C)(C)C)c(O)c(C)c1CC1=NCCN1 [oxymetazoline] 0
CC1(C)NC(=O)N(c2ccc([N+](=O)[O-])c(C(F)(F)F)c2)C1=O [nilutamide] 0
Nc1nc2ccc(OC(F)(F)F)cc2s1 [riluzole] 0
NCCNS(=O)(=O)c1cccc2cnccc12 [H-9 dihydrochloride] 0
C[C@@H](c1ncncc1F)[C@](O)(Cn1cncn1)c1ccc(F)cc1F [voriconazole] 0
Oc1ccc(Nc2nc(-c3ccc(Cl)cc3)cs2)cc1 0
C/C(=C/C(=O)Nc1ccccc1C(=O)O)c1ccc2ccccc2c1 0
NCCC(O)(P(=O)(O)O)P(=O)(O)O [pamidronate] 0
CCN1CCN(c2ccc(Nc3cc(N(C)C(=O)Nc4c(Cl)c(OC)cc(OC)c4Cl)ncn3)cc2)CC1 0
C[C@H]1O[C@H](O[C@H]2[C@H](O)[C@@H](O)[C@@H](O[C@H]3[C@H](O)[C@@H](O)[C@H](O)O[C@@H]3CO)O[C@@H]2CO)[C@H](O)[C@@H](O)[C@@H]1N[C@H]1C=C(CO)[C@@H](O)[C@H](O)[C@H]1O [Acarbose] 0
C/C(=C/c1ccc(C(=O)O)cc1)c1ccc2c(c1)C(C)(C)CCC2(C)C 0
Cc1ccc(S(=O)(=O)/C=C/C#N)cc1 0
CCCc1nc2c(C)cc(-c3nc4ccccc4n3C)cc2n1Cc1ccc(-c2ccccc2C(=O)O)cc1 [telmisartan] 0
COc1cc2nccc(Oc3ccc(NC(=O)NC4CC4)c(Cl)c3)c2cc1C(N)=O [lenvatinib] 0
Nc1ccn([C@@H]2O[C@H](CO)[C@@H](O)[C@H]2O)c(=O)n1 [Cytidine] 0
OC(CCN1CCCCC1)(c1ccccc1)C1CCCCC1 (centres undefined) [trihexyphenidyl] 0
